Reference: PubChem BioAssay AID1672 (Johns Hopkins Ion Channel Center, 2009)
Hit rate of the full screen: of about 310,000 compounds, about 2,600 (0.84%) were called active. Only a selection was taken, and actives are over-represented in it overall. A number with no mark means an inactive call.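 How the source made its calls: active means fluorescence ratio B-score at or below minus 3 SD of library scores, with starting-brightness B-score within 2 SD (cut at about -4.2 in these data); inactive means the rest.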

Target: Inward rectifier potassium channel 2 (Mus musculus) (UniProt P35561)
Sequence (P35561 whole entry, looked up): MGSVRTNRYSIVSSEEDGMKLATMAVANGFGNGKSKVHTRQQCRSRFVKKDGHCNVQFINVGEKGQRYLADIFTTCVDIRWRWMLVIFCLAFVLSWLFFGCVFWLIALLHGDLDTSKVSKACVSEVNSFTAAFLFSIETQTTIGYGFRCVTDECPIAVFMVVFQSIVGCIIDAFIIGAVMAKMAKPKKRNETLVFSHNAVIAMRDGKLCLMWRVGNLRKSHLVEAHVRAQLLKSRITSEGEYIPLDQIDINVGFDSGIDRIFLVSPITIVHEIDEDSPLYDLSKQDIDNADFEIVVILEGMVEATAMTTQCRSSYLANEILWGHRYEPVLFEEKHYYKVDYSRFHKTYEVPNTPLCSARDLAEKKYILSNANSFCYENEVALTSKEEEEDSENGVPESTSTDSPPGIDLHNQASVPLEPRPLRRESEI
Test: inhibitors of mouse Kir2.1 inward-rectifier potassium channel (AID 1672);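 further: channel flux triggered by added potassium and thallium sulfate stimulus; B-score of peak minus minimum fluorescence over baseline after thallium stimulus; more negative B-score means stronger Kir2.1 block with less thallium influx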
Details: HEK293-Kir2.1, FluxOR thallium flux fluorescence; at 10 µM; stronger effect = lower value

| SMILES | B-score |
| --- | --- |
| CCN1C(=O)[C@@H]2[C@@H](c3ccc(-c4ccccc4)cc3)N3CCCC[C@@]3(C(=O)OC)[C@@H]2C1=O | 2.48 |
| CCOc1ccc(NS(=O)(=O)c2cc(C)c(C)cc2C)cc1 | -1.54 |
| CCCNC(=O)CSc1nc(Cc2ccccc2)nc2ccccc12 | -5.07 (active) |
| CCCCn1c(N)c(N(CC(C)C)C(=O)c2cccc(S(=O)(=O)N3CCN(C(C)=O)CC3)c2)c(=O)[nH]c1=O | -1.82 |
| CC(=O)c1ccc(S(=O)(=O)NC2CC(=O)N(c3ccc4c(c3)OCCO4)C2)cc1 (stereo unspecified) | 2.09 |
| C[C@@H](NC(=O)OC(C)(C)C)c1nnc(S(=O)(=O)Cc2ccccc2)o1 | -6.48 (active) |
| CCC(=O)OCc1c(C(F)(F)F)nn(C)c1Oc1cccc(C(F)(F)F)c1 | -6.22 (active) |
| O=C(NCCC1CCCCN1S(=O)(=O)c1cccs1)C(=O)Nc1ccc(F)cc1F (stereo unspecified) | -1.66 |
| CCC(C)N(C(=O)COC(=O)c1nc(Cl)ccc1Cl)C1CCS(=O)(=O)C1 (stereo unspecified) | -0.16 |
| CCOC(=O)c1c(C)[nH]c(C)c1S(=O)(=O)NCCCc1ccco1 | -4.22 (active) |
| CC(CCc1ccc(O)cc1)NCc1ccc(Cl)cc1Cl (stereo unspecified) | -1.22 |
| O=C(NN1CCOCC1)c1cccc(F)c1 | 0.11 |
| O=C(CSc1nnc(-c2cccs2)n1Cc1ccco1)c1ccc2c(c1)OCO2 | -4.78 (active) |
| COc1ccc(OCC(O)CNCCNc2nccc(C(F)(F)F)n2)cc1 (stereo unspecified) | -1.42 |
| CC(C)c1ccc(S(=O)(=O)N2CCN(C(=O)CN3C(=O)NC(C)(c4ccccc4)C3=O)CC2)cc1 (stereo unspecified) | -0.17 |
| CCOc1ccc(C(C)=O)cc1COC(=O)CNC(=O)c1cccs1 | -0.97 |
| CCOc1ccc(NS(=O)(=O)c2ccc(C(=O)NCC(c3ccccc3OC)N3CCCC3)cc2)cc1 (stereo unspecified) | -0.36 |
| CCCOc1ccc(C(=O)C(CCC(CNCC)C(=O)c2ccc(OCCC)cc2)CNCC)cc1 (stereo unspecified) | -6.16 (active) |
| O=C(O)C1CC=CCC1C(=O)Nc1ccccc1C(=O)N1CCN(c2ccccc2)CC1 (stereo unspecified) | -0.23 |
| Cc1cc(C)c(S(=O)(=O)NCC(c2ccc3c(c2)OCO3)N2CCOCC2)c(C)c1 (stereo unspecified) | -1.24 |
| Cc1cccc2c1N(CCOc1ccccc1)C(=O)C2=O | -0.18 |
| Cc1cc(C)c(S(=O)(=O)c2ccc(F)cc2C)c(=O)[nH]1 | 0.31 |
| CC(C)Oc1ccc(S(=O)(=O)N2CCOCC2)cc1NC(=O)C1CSC2(C)CCC(=O)N12 (stereo unspecified) | -0.2 |
| CCN(CC)CCn1c2c(c(SCC(=O)Nc3nc4ccccc4s3)nc1=O)CCCC2 | 0.03 |

| SMILES | B-score |
| --- | --- |
| CC(C)COc1ccc(C(=O)OCC(=O)NCCC2=CCCCC2)cc1 | -0.32 |
| CCN1C(=O)[C@@H]2[C@@H](c3ccc(-c4cccc(Cl)c4)cc3)N3CCC[C@@]3(C(=O)OC)[C@@H]2C1=O | 0 |
| CCCCn1c(N)c(N(CCOC)C(=O)c2sc3ccccc3c2Cl)c(=O)[nH]c1=O | -0.1 |
| Cc1ccc2nc(NC(=O)CSc3nc(=O)n(CCCN(C)C)c4c3CCC4)sc2c1 | -4.83 (active) |
| O=[N+]([O-])c1ncc(Br)cc1Nc1ccccc1 | 0.16 |
| C#CCNC(=O)[C@H](Cc1ccc(C(=O)c2ccccc2)cc1)NC(=O)OC(C)(C)C | -2.31 |
| COc1ccc(Nc2ncnc3sc(-c4ccccc4)cc23)c(OC)c1 | 0 |
| Cc1ccc(-n2c(Cc3cccs3)nnc2SCC(=O)OC(C)C)cc1 | -2.12 |
| COc1ccc2c(c1)C(C)=CC(C)(C)N2C(=O)Nc1ccccc1 | -0.17 |
| Nc1ccccc1Sc1ccc(C(F)(F)F)cc1[N+](=O)[O-] | -2.03 |
| CC(=O)Nc1ccc(C(=O)NNC(=O)CCCCC(=O)NNC(=O)c2ccc(NC(C)=O)cc2)cc1 | 0.27 |
| CCCc1cc(=O)[nH]c(SCC(=O)c2cc(C)n(CCC)c2C)n1 | -6.83 (active) |
| CSc1ccc(Cl)c(C(=O)OCC(=O)N2CC(C)OC(C)C2)c1 (stereo unspecified) | -0.84 |
| CCCCCCCCCCOC(=O)Cn1c(COc2ccc(C)cc2)[n+](C)c2ccccc21 | -17.5 (active) |
| Cc1ncc(CO)c(/C=N/NC(=O)c2cccc(S(=O)(=O)N3CCCC3)c2)c1O | -1.2 |
| OCCNCCOc1ccc(Cl)c(Cl)c1 | 0.04 |
| O=C(CN1C(=O)NC2(CCCC2)C1=O)OCCOc1ccc(F)cc1 | 0.63 |
| O=C(CNC(=O)C12CC3CC(CC(C3)C1)C2)OCC(=O)N1CCCCC1 | 1.97 |
| CN(C)S(=O)(=O)c1ccc(N2CCCC2)c(C(=O)Nc2ccc(Br)cc2F)c1 | -0.29 |
| Nc1ccccc1SC(C[N+](=O)[O-])c1ccccc1 (stereo unspecified) | -7.5 (active) |
| O=C(NCCc1c[nH]c2ccccc12)c1cccc(Br)c1 | -0.14 |
| NC(=O)c1cc(S(=O)(=O)NCCCc2ccco2)cs1 | -1.45 |
| COc1ccccc1OCC(=O)Nc1ccccc1C(=O)NC1CC1 | -0.05 |
| COc1cccc(CN(C)CC(O)COC(c2ccccc2)c2ccccc2C)c1 (stereo unspecified) | -9.28 (active) |

| SMILES | B-score |
| --- | --- |
| CCOc1ccc(S(=O)(=O)NCCC(=O)N2CCCCCCC2)cc1 | -0.07 |
| CCOC(=O)c1c(C)[nH]c(C)c1S(=O)(=O)N(C)CC(=O)Nc1ccccc1C | -0.21 |
| COc1ccc(C(CCNCc2ccccc2F)c2ccc(F)cc2)cc1 (stereo unspecified) | -9.19 (active) |
| Cn1cccc1-c1nc2ccccc2n1C | -0.13 |
| CCN(CC(=O)Nc1cc(Cl)ccc1C)C(=O)CN1C(=O)NC2(CCCC2)C1=O | -1.31 |
| C=CCn1c(=O)c2ccccc2n2c(SCC(=O)N3CCCc4ccccc43)nnc12 | 0.08 |
| Cc1cc(Nc2ccc(Br)cc2)nc2ccccc12 | -0.01 |
| CC1COc2ccccc2N1S(=O)(=O)c1ccccc1 (stereo unspecified) | -8.7 (active) |
| O=C(c1cc(-c2ccco2)nc2ccccc12)N(Cc1nnc(-c2ccc(Cl)cc2)o1)C1CC1 | -1.19 |
| COc1cccc(CC2(CO)CCCN(Cc3ccc(OC(F)F)cc3)C2)c1 (stereo unspecified) | -1.05 |
| Cc1csc(NC(=O)c2ccc(C)s2)n1 | 0.01 |
| NS(=O)(=O)c1ccc(CCNC(=O)NC2CCCCC2)cc1 | -0.34 |
| Cc1ccc(NC(=O)CN(C)Cc2ccc(F)cc2)c([N+](=O)[O-])c1 | -0.89 |
| O=S(=O)(ON(c1ccccc1)S(=O)(=O)c1ccccc1)c1ccccc1 | -1.37 |
| COCCNC(=S)N(Cc1cccnc1)Cc1ccc(OC)c(OC)c1 | -0.71 |
| N=c1c2c(-c3ccccc3)c(-c3ccccc3)oc2ncn1Cc1ccco1 | 1.16 |
| COc1ccc(/C=C/CN2CCCC(C(=O)c3cc(F)ccc3F)C2)cc1 (stereo unspecified) | -4.21 (active) |
| Cc1ccc2[nH]cc(CCNC(=O)C3CCCCC3)c2c1 | 0.62 |
| O=C(O)C1C2C=CC(C2)C1C(=O)NCc1ccccc1 (stereo unspecified) | -0.26 |
| Cc1ccc(S(=O)(=O)N2CCN(C(=O)Cc3sc(C)nc3-c3ccc(F)cc3)CC2)c(C)c1 | -0.03 |
| Clc1c(OCCCn2ccnc2)ccc2ccccc12 | -7.14 (active) |
| COc1ccc(CNC(=O)C2CCCC2)cc1 | 1.06 |
| COc1cc(/C=N/Nc2ccc(C)cc2)cc(Br)c1O | -0.11 |
| CC(C)(C)n1nc(Cc2cccc3ccccc23)c(C#N)c1N | 0.39 |

| SMILES | B-score |
| --- | --- |
| CN(C)CCOc1ccc(Cl)cc1C(C)(C)C | -4.91 (active) |
| O=C(CSc1nc(=O)n2ccccc2n1)Nc1ccc2c(c1)OCCO2 | 0.08 |
| CN(Cc1ccccc1F)C(=O)C(Cc1ccccc1)NC(=O)c1ccccc1 (stereo unspecified) | -1.09 |
| COc1ccc(NC(=O)CN(C)C(=O)c2ccc(NC3CC3)c([N+](=O)[O-])c2)cc1 | 0.91 |
| Cc1cccc(C(=O)NCC(=O)OCC(=O)N2CC3(C)CC2CC(C)(C)C3)c1 (stereo unspecified) | 1.23 |
| C=CCc1cc(C)ccc1OCCCn1ccnc1 | 0.46 |
| CC1(C)CC[C@]2(C(=O)O)CC[C@]3(C)C(=CCC4[C@@]5(C)CC[C@H](O)C(C)(C)C5[C@H](O)C[C@]43C)[C@@H]2C1 (stereo partly specified) | -0.05 |
| COc1cccc(CC2(CO)CCCN(Cc3nc(-c4cccs4)oc3C)C2)c1 (stereo unspecified) | -0.22 |
| S=C(Nc1ccc(Br)cc1)NC1CCN(Cc2ccccc2)CC1 | -9.22 (active) |
| O=C(CSc1nnc(-c2cnccn2)n1Cc1ccco1)c1ccc(Cl)c(Cl)c1 | 0.04 |
| C=CCOc1ccc(/C=C/C(=O)OC(C)C(=O)Nc2ccc(NC(C)=O)cc2)cc1 (stereo unspecified) | 1.98 |
| O=S(=O)(Nc1cccc(-c2ccc(N3CCOCC3)nn2)c1)c1ccc(Cl)c(Cl)c1 | 0.82 |
| CC(=O)c1sc(N)nc1C | 0.05 |
| Cc1cc2oc3ccc(NCCC4CCCN4C)cc3c(=O)c2cc1C (stereo unspecified) | -7.66 (active) |
| CC1CN(S(=O)(=O)c2ccccc2)C(C)CN1S(=O)(=O)c1ccccc1 (stereo unspecified) | -1.27 |
| COc1ccc(C(=O)c2c3ccc([N+](=O)[O-])cc3[n+]([O-])n2CCCN)cc1 | 0.68 |
| CCOC(=O)CN(C)Cc1c[nH]c2ccccc12 | 0.81 |
| CCOC(=O)C1Nc2ccc(C(F)(F)F)cc2C2C=CCC12 (stereo unspecified) | 1.69 |
| CCCCCN(C(=O)CCC(=O)OCCOc1ccc(OC)cc1)c1c(N)n(CCCC)c(=O)[nH]c1=O | 0.11 |
| COc1cc(/C=N/O)cc(Br)c1OCc1cccc(Cl)c1 | -0.84 |
| CCCCCCCCn1c2c(c(=N)c3c1CCC3)CCCC2 | -14.8 (active) |
| CCOC(=O)c1c(NC(=O)CSc2nnc(C)c(=O)[nH]2)sc2c1CCC2 | 1.75 |
| CN(Cc1c(F)cccc1Cl)C(=O)CNC(=O)c1ccc2c(c1)OCO2 | 0.45 |
| S=C(NCCc1ccccc1)NCc1ccccc1Cl | -2.33 |
